From ChEMBL document CHEMBL4513216, “Probing the Open Global Health Chemical Diversity Library for Multistage-Active Starting Points for Next-Generation Antimalarials” (ACS Infect Dis, 2020)
The campaign covered roughly 65,000 compounds. About 2,100 (3.2%) showed an effect of 50% or more. The median lay at about -52%. Shown is part of a subset that was picked to be rich in strong results.

Each compound was assayed on Plasmodium falciparum (assay: Screen against P. falciparum Asexual Blood Stage (ABS), at 5uM). Conditions: tested at 5 uM.
Type: functional, Dd2

How did the INHIBITION turn out when O=C(c1cc2ccccc2[nH]c1=O)N1CCC2(CCCNC2)C1 (stereo not drawn) was run?
Its INHIBITION is -49.9%.

How did the INHIBITION turn out when CCOC(=O)CN1C[C@@H]2OCCN(c3ncc(F)cn3)[C@@H]2C1 was run?
Its INHIBITION is -17.5%.

For NC(=O)CN1CCCN(C(=O)COc2cccc(F)c2)CC1, which INHIBITION is on record?
Its INHIBITION is -58.7%.

For CCCOc1ccccc1CN[C@@H]1CCC[C@H]1Cc1cc(C)no1, which INHIBITION is on record?
The INHIBITION was 84.9%.

For O=C(NC[C@]12COC[C@H]1CN(Cc1ccncc1)C2)c1ccno1, which INHIBITION is on record?
The INHIBITION was -67.3%.

For Cc1ccc(O[C@@H]2C[C@H]3CN(C(=O)Cc4ccccn4)CCN3C2)cc1, which INHIBITION is on record?
The INHIBITION was -77.2%.

For NC1CCc2nc(-c3cccnc3)nc(Nc3ccc(F)cc3)c2C1 (stereo not drawn), which INHIBITION is on record?
Its INHIBITION is 87.1%.

With CCc1nc(CC(=O)N2CCCC2CN2CCCC2)cs1 (stereo not drawn) as the compound, how does the INHIBITION read?
The INHIBITION was -48.9%.

Which INHIBITION does the source give for Cc1nc(CC(=O)N2CCCC(N(C)Cc3ccccc3)C2)cs1 (stereo not drawn) here?
Its INHIBITION is -55.85%.

For Cn1cc(CN2CC[C@H]3CO[C@H](CNc4ncccn4)[C@H]3C2)cn1, which INHIBITION is on record?
The INHIBITION was -108%.

Cc1cc(-c2nn(C)c(Cl)c2CN2CCCCC(N)C2)no1 (stereo not drawn) was tested. Which INHIBITION did it give?
The INHIBITION was 70.3%.

Which INHIBITION does the source give for CN1C(=O)C2(CCNCC2)c2cc(F)ccc21 here?
Its INHIBITION is -85.9%.

With COCCN1C[C@@H]2[C@@H](OC)CCN(S(=O)(=O)c3cccnc3)[C@@H]2C1 as the compound, how does the INHIBITION read?
The INHIBITION was -22.8%.

Cc1ccc(C)c(N2CCN(CC3(O)CCNC3)CC2)c1 (stereo not drawn) was tested. Which INHIBITION did it give?
The INHIBITION was 85.9%.

How did the INHIBITION turn out when CC(NCCc1nccn1Cc1ccccc1)c1ccsc1 (stereo not drawn) was run?
Its INHIBITION is 83.5%.

How did the INHIBITION turn out when O=C(c1ccco1)N1CC2(CCNCC2)c2cc(Cl)ccc21 was run?
The INHIBITION was 76.1%.

With O=C(NCC(=O)N1CCC2(CC1)OCCO2)c1ccoc1 as the compound, how does the INHIBITION read?
Its INHIBITION is -196%.

Which INHIBITION does the source give for CN(C)Cc1cc(C2CCCCN2S(=O)(=O)c2cccc(Cl)c2)nn1C (stereo not drawn) here?
The INHIBITION was 78.8%.

How did the INHIBITION turn out when c1ccc(COC[C@H]2CC[C@H]3[C@H](CCN3Cc3cccs3)O2)nc1 was run?
Its INHIBITION is -43.6%.

How did the INHIBITION turn out when Cc1ccc(CNCc2cccc3cn[nH]c23)c(OC2CCOC2)c1 (stereo not drawn) was run?
The INHIBITION was 78.7%.

For N#Cc1ccc(NC2CCN(c3ncccn3)CC2)cc1Cl, which INHIBITION is on record?
Its INHIBITION is -47.7%.

With c1cc(CN2CC[C@@H]3CN(c4cncnc4)C[C@@H]3C2)ccn1 as the compound, how does the INHIBITION read?
Its INHIBITION is -49.4%.

How did the INHIBITION turn out when CN1CCN(Cc2ccc(F)cc2)Cc2cccnc21 was run?
The INHIBITION was -5.74%.

With CC(N)C(=O)N1CCC(Oc2cccc(C(F)(F)F)c2)CC1 (stereo not drawn) as the compound, how does the INHIBITION read?
Its INHIBITION is 76.6%.

How did the INHIBITION turn out when O=C1CSC(c2ccsc2)c2sccc2N1 (stereo not drawn) was run?
Its INHIBITION is -15.7%.

For CC(C)NC(=O)[C@H]1C[C@@H]2[C@@H](C1)OCCN2Cc1cccnc1, which INHIBITION is on record?
The INHIBITION was -95.4%.

For Cc1cc(C)c(CNc2ncnc3ccccc23)c(=O)[nH]1, which INHIBITION is on record?
The INHIBITION was 14.5%.

c1cnc(N2CCC3(CC2)CN(CC2CC2)c2ccccc23)nc1 was tested. Which INHIBITION did it give?
The INHIBITION was 86.3%.

Which INHIBITION does the source give for CCC(CN1CCOCC1)n1cncc1-c1ccc2c(c1)CCN2CC (stereo not drawn) here?
Its INHIBITION is 94.5%.

With CC(C)(NCc1cccc(O)c1)c1ccc2c(c1)OCO2 as the compound, how does the INHIBITION read?
The INHIBITION was 88.9%.

Which INHIBITION does the source give for CCN1C[C@@H]2CN(Cc3cccs3)C[C@@H]2C1=O here?
The INHIBITION was 37.6%.

With Cc1cc(CN2C[C@@H]3CCCO[C@@H]3[C@H](NS(C)(=O)=O)C2)no1 as the compound, how does the INHIBITION read?
The INHIBITION was -28.3%.

With O=C([C@H]1C[C@H]2OCC[C@H]2N(Cc2ccncc2)C1)N1CCCCO1 as the compound, how does the INHIBITION read?
The INHIBITION was -62.9%.

CN1C[C@H](NC(=O)c2cscn2)[C@@H]2OCCC[C@@H]21 was tested. Which INHIBITION did it give?
Its INHIBITION is -18.5%.

For COc1ccc(NC(=O)CCN2CC=C(c3cnn(C)c3)CC2)cc1Cl, which INHIBITION is on record?
The INHIBITION was 67.2%.

With CC(C)c1nc(CNCC2CCCN2c2cccnn2)cs1 (stereo not drawn) as the compound, how does the INHIBITION read?
Its INHIBITION is 71.1%.

For Cc1n[nH]c2c1C(c1ccsc1)SCC(=O)N2 (stereo not drawn), which INHIBITION is on record?
The INHIBITION was -110%.

How did the INHIBITION turn out when CCCn1ccnc1CN1CCCC1c1ccccn1 (stereo not drawn) was run?
Its INHIBITION is 86.8%.

Which INHIBITION does the source give for CCc1ccc(CN2CC[C@@H]3NC(=O)CC[C@@H]32)o1 here?
Its INHIBITION is 11.1%.

How did the INHIBITION turn out when CCN(C)CC1CCN(S(=O)(=O)c2cc(C)c(F)cc2Cl)C1 (stereo not drawn) was run?
The INHIBITION was 79.3%.

Which INHIBITION does the source give for CCN(CCN(C)C)c1nc(CCN)nc2sc(C)c(C)c12 here?
Its INHIBITION is 89.8%.

With CCOc1cccc(CN2CCCC(Nc3ccc(F)cc3)C2)c1O (stereo not drawn) as the compound, how does the INHIBITION read?
Its INHIBITION is 86.3%.

CC(O)CN1CCC(CN(C)Cc2cc(F)cc3cccnc23)CC1 (stereo not drawn) was tested. Which INHIBITION did it give?
The INHIBITION was 87.2%.

Which INHIBITION does the source give for CCN1C[C@H]2N(c3ncccn3)CCC[C@@]2(C(=O)NCC2CC2)C1 here?
The INHIBITION was -24.6%.

For O=C(NCc1ccccn1)[C@]12COC[C@H]1CN(C1CCC1)C2, which INHIBITION is on record?
Its INHIBITION is -26.3%.

With Cc1nc(CN2C[C@@H]3CN(C(=O)c4ccncc4)C[C@@H]3C2)cs1 as the compound, how does the INHIBITION read?
Its INHIBITION is -67.5%.

Which INHIBITION does the source give for CC(C)(C)n1cc(C2=CCN(CCc3ccccc3)CC2)cn1 here?
Its INHIBITION is 68%.

Which INHIBITION does the source give for CN(C)C(=O)CN1CC=C(c2cnn(Cc3ccccc3)c2)CC1 here?
Its INHIBITION is -52.4%.

How did the INHIBITION turn out when c1ccc(O[C@@H]2CC[C@H]3[C@H]2OCCN3Cc2ccsc2)nc1 was run?
The INHIBITION was -77.6%.

Which INHIBITION does the source give for CN1CCN(Cc2ccco2)Cc2cccnc21 here?
Its INHIBITION is -15.8%.

O=C(Cc1ccccn1)N1CCN2C[C@H](Oc3cccc(F)c3)C[C@H]2C1 was tested. Which INHIBITION did it give?
The INHIBITION was -85.6%.

Which INHIBITION does the source give for Cc1ccccc1C1(CN)CCOCC1 here?
The INHIBITION was 36.4%.

NCC1(c2cccc(C(F)(F)F)c2)CCCC1 was tested. Which INHIBITION did it give?
Its INHIBITION is 32.6%.
